# Assay results as given in the supplement of paper PMC12636033.
# ± gives the standard deviation of the averaged measurements. Whole data set: some 33,000 sequences, median “E-score (rank enrichment, -0.5 to 0.5)” near -0.0068, cut for the highest 2% near 0.24. For the sample, the highest values were picked, then their nearest neighbours and some sequences at random.
# Test system: muMax20 (Max(13-93) K31hArg/K57hArg, M65Nle)
# Assay: PBM 8-mer E-score (E-score (rank enrichment, -0.5 to 0.5)); higher = stronger preferential binding
# Experimental: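 Protein binding microarray (universal PBM chip covering all 10-mers in fixed probe flanks) with chemically synthesized human Max(13-93) bHLH-LZ analogs (not full-length Max) bearing noncanonical residues (hArg, Tha, Aib, Nle at 65) and aromatic Cys staples. Read-out per 8-mer (and its reverse complement): E-score (rank-based enrichment, -0.5 to 0.5) and Z-score of median probe intensity.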
row,Sequence,PBM 8-mer E-score
1,CGATATTC,-0.032 ± 0.1
2,GTCATAAA,0.193 ± 0.01
3,AACATATA,0.286 ± 0.079
4,CTAGGCGA,-0.155 ± 0.071
5,ATAAGAAA,0.141 ± 0.043
6,CTTAATAA,0.0902 ± 0.011
7,GCGATTAA,0.14 ± 0.13
8,ACGTATTA,0.25 ± 0.076
9,GTAATAAC,0.156 ± 0.072
10,AAACGCGT,0.0946 ± 0.058
11,GCATTACA,0.142 ± 0.017
12,GTTAGATA,0.164 ± 0.13
13,TATAGTAA,0.28 ± 0.024
14,GAAGAACA,0.127 ± 0.031
15,AAGCGAGG,-0.129 ± 0.12
16,AGGGAACC,-0.237 ± 0.012
17,ACAATAAG,0.21 ± 0.021
18,TCGTGTAA,0.13 ± 0.07
19,CTCGTCCA,-0.0336 ± 0.048
20,ACCCACCA,0.0656 ± 0.034
21,ATCAATTA,0.229 ± 0.068
22,ATCAAAAT,0.0188 ± 0.1
23,CAGCTAAC,-0.15 ± 0.12
24,CACTAGGG,-0.0807 ± 0.033
25,CTAACTAA,0.00786 ± 0.039

row,Sequence,PBM 8-mer E-score
1,GCATGTAC,0.15 ± 0.081
2,TCACGTAA,0.0827 ± 0.0065
3,ACCCCCTG,-0.181 ± 0.16
4,AAATGTAT,0.241 ± 0.013
5,GTACAAGA,0.119 ± 0.012
6,CAAACGGC,-0.242 ± 0.0069
7,GCTAATCA,-0.0154 ± 0.012
8,TCTATCAA,0.184 ± 0.099
9,GAATAATA,0.165 ± 0.01
10,ATTAACTA,0.283 ± 0.017
11,ACGCACAT,0.277 ± 0.039
12,ACTAATAT,0.199 ± 0.0057
13,CCTAAATA,0.123 ± 0.022
14,GATTAAGA,0.119 ± 0.07
15,AGCACATG,0.266 ± 0.049
16,GTCTATAA,0.181 ± 0.04
17,ACCACGTA,-0.0417 ± 0.022
18,AATTTGCA,0.149 ± 0.052
19,CCCGTGCG,-0.166 ± 0.0035
20,ATGTATAA,0.268 ± 0.022
21,ACATCACT,0.245 ± 0.095
22,TAAGGGAA,0.0705 ± 0.073
23,AATCAGCA,0.0143 ± 0.044
24,AGCACGTA,0.0788 ± 0.0046
25,ACCTATGA,-0.136 ± 0.034

row,Sequence,PBM 8-mer E-score
1,ATTATGTC,0.066 ± 0.23
2,GACAAATC,0.0884 ± 0.12
3,CATATGAA,0.0777 ± 0.049
4,GTGACAAA,0.0325 ± 0.033
5,GGTTTATA,0.051 ± 0.032
6,GGGCCACA,-0.0874 ± 0.078
7,CAACTAAG,0.0637 ± 0.092
8,ACCACATC,-0.0454 ± 0.028
9,CAAGAAGG,0.158 ± 0.048
10,TAAAAAAA,0.159 ± 0.11
11,CTTTAATA,0.16 ± 0.04
12,ACATGAGA,0.253 ± 0.039
13,CCTTAACC,-0.159 ± 0.009
14,CCAGCTCG,-0.23 ± 0.058
15,AAACTAAC,0.121 ± 0.026
16,TGGCGGAA,-0.0751 ± 0.029
17,CTACGATA,0.082 ± 0.02
18,CACCTAGC,0.0921 ± 0.017
19,AGGAACTA,-0.0068 ± 0.0036
20,GGGTGTTA,0.0328 ± 0.0072
21,GCGTTTGA,-0.0646 ± 0.018
22,ACACATGT,0.346 ± 0.023
23,CGATGTGA,-0.012 ± 0.0036
24,AGCGGTGA,-0.233 ± 0.0025
25,TCACCGCA,-0.0327 ± 0.14

row,Sequence,PBM 8-mer E-score
1,AAAGATAA,0.2372 ± 0.001
2,GTTTTCGA,-0.0225 ± 0.1
3,ACCAATTC,-0.0667 ± 0.11
4,AACTACAA,0.0818 ± 0.066
5,AATAAAAC,0.271 ± 0.01
6,ATTACAGC,-0.00666 ± 0.05
7,AGATATGA,0.028 ± 0.0086
8,AATAAATG,0.278 ± 0.018
9,GCCTCGGA,-0.187 ± 0.058
10,AAAAACCA,0.244 ± 0.0092
11,GGAGGGCA,0.044 ± 0.11
12,CCCCCGCC,-0.0877 ± 0.065
13,AAGCACGG,-0.0498 ± 0.039
14,TGAACAAA,0.00782 ± 0.029
15,ATATATTA,0.225 ± 0.056
16,AAAGTATA,0.315 ± 0.012
17,GCGTATTA,0.117 ± 0.082
18,ACGTGATA,0.33 ± 0.082
19,GACGTGGC,-0.0512 ± 0.032
20,CTGCATTA,0.0657 ± 0.06
21,TTATATAA,0.274 ± 0.062
22,ACGTGGAT,0.342 ± 0.012
23,TAAAAACA,0.171 ± 0.018
24,GAATAAAA,0.0698 ± 0.033
25,CGGTCCAG,-0.279 ± 0.069

row,Sequence,PBM 8-mer E-score
1,CCTAAGAC,0.0353 ± 0.033
2,ACAAAAAG,0.125 ± 0.074
3,TCATGCAA,0.277 ± 0.021
4,GCGTCAAA,-0.0402 ± 0.15
5,AACTTATG,0.0994 ± 0.081
6,AACACGCG,0.202 ± 0.042
7,CATGGTCA,0.304 ± 0.047
8,GTTCAATA,0.159 ± 0.039
9,GACGCGGC,-0.105 ± 0.025
10,ACTATAGT,0.243 ± 0.03
11,AAGTATAC,0.259 ± 0.043
12,AGGTGGTG,0.0398 ± 0.076
13,CTTTTGTA,0.151 ± 0.01
14,AACTTACG,0.0512 ± 0.088
15,AGCTTGCA,-0.0404 ± 0.11
16,CTACATAC,0.178 ± 0.042
17,ATATTATG,0.276 ± 0.015
18,TACGGCTA,-0.0274 ± 0.029
19,CTTCGCAC,0.163 ± 0.037
20,ACAATAAA,0.275 ± 0.025
21,CATCGCAA,0.0394 ± 0.039
22,AAAGACGG,0.0825 ± 0.019
23,CGCATCTA,0.176 ± 0.0097
24,ACACGCGG,0.246 ± 0.046
25,AACTACGA,0.0584 ± 0.13

row,Sequence,PBM 8-mer E-score
1,AATACTAA,0.158 ± 0.052
2,AACAACAA,0.243 ± 0.0063
3,AATGCATG,0.237 ± 0.073
4,ATACGTAC,0.188 ± 0.074
5,CAAAAATA,0.176 ± 0.0026
6,ATGCCTCG,0.0473 ± 0.0097
7,AATCGGAT,-0.181 ± 0.015
8,ATGGGCGG,0.009 ± 0.039
9,CCTACACG,0.00955 ± 0.02
10,GACATGTC,-0.00641 ± 0.13
11,ACCGGAGC,-0.286 ± 0.0054
12,CATGTCTA,0.0944 ± 0.042
13,TATAAACA,0.234 ± 0.022
14,ATAGTAAT,0.158 ± 0.027
15,CTGTAGGC,-0.151 ± 0.011
16,AAACTATA,0.192 ± 0.05
17,ATACATAA,0.255 ± 0.032
18,ATACCATA,0.298 ± 0.029
19,ATACCCGC,0.07 ± 0.0011
20,ACATGAAC,0.0854 ± 0.018
21,TCCAGCAA,0.0563 ± 0.029
22,CATCCGGA,-0.0933 ± 0.064
23,CTGTACAA,0.045 ± 0.052
24,AATATATG,0.208 ± 0.089
25,AATAATCA,0.08847 ± 8.5e-05

row,Sequence,PBM 8-mer E-score
1,GTTATAAA,0.239 ± 0.037
2,ATACATTC,0.244 ± 0.0028
3,AATGTATA,0.279 ± 0.074
4,CACGATAA,0.17 ± 0.024
5,AAAAAGCC,0.166 ± 0.028
6,GTACTAAA,0.108 ± 0.067
7,GTAACGTA,0.0209 ± 0.03
8,CAGTGCAC,-0.103 ± 0.061
9,TAACAATA,0.257 ± 0.033
10,ACAAAAAC,0.178 ± 0.055
11,AGATGGTG,-0.0739 ± 0.067
12,GTACAAAA,0.2859 ± 0.0025
13,CACGCGAA,0.0636 ± 0.033
14,TAGGCCCA,-0.123 ± 0.016
15,ACAATATA,0.211 ± 0.037
16,ACCGTCAA,-0.205 ± 0.0036
17,ATCCTGTC,-0.0955 ± 0.045
18,ATTAGATG,0.226 ± 0.051
19,ATGCCAAA,0.111 ± 0.027
20,AGTTTATC,0.138 ± 0.08
21,TGGGTTAA,0.053 ± 0.046
22,ATCATAAT,0.288 ± 0.047
